Laboratory results as given in PubChem BioAssay AID687016 (The Scripps Research Institute Molecular Screening Center, 2013).
The campaign covered roughly 370,000 compounds. About 2,800 (0.76%) were called active. The list comes from a sample in which actives are over-represented; it also holds similar structures and randomly drawn compounds. A number with no mark means an inactive call. Rule as the data show it: active = inhibition above about 21%; inactive = the rest.

Target: E3 ubiquitin-protein ligase UHRF1 (Homo sapiens) (UniProt Q96T88)
Sequence (Q96T88 whole entry, looked up, the tested form may be a part): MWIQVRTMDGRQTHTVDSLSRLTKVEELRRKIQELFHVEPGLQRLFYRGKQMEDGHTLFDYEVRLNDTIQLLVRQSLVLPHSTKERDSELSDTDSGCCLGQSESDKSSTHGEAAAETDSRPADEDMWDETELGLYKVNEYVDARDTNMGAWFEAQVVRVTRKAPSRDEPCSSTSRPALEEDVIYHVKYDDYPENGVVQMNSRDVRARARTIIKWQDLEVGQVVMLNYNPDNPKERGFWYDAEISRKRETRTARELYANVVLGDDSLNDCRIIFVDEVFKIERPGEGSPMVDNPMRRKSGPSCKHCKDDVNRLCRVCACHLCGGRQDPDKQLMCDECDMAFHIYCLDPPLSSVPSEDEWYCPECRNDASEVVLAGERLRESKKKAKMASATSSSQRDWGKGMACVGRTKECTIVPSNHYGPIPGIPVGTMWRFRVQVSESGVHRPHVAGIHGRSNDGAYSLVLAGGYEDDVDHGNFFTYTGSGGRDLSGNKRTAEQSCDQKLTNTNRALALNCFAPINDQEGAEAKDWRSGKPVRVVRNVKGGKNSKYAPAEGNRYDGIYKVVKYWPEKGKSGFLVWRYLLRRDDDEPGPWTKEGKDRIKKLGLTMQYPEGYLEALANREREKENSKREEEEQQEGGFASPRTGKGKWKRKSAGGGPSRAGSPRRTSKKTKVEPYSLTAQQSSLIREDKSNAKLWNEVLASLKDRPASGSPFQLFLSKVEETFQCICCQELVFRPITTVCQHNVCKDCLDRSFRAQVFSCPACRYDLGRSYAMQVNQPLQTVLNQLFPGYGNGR
Test: blockers of UHRF1 binding to methyl-oligo – biochemical, TR-FRET, human UHRF1, single concentration, counter-screen for MBD2 inhibitor project, primary screen (AID 687016);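 also: UHRF1 SRA domain binding a hemimethylated CpG hairpin DNA probe; 0% = median of test compound wells and 100% = reference inhibitor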
Conditions: UHRF1 binding to methylated oligo, at 4.4 µM, stronger effect = higher value

Row | Compound | inhibition
1 | Cc1noc(C)c1NC(=O)Nc1cccc2c1O[C@H](CN(C)C(=O)Nc1ccccc1)[C@@H](C)CN([C@H](C)CO)C2=O | -2.78%
2 | CCC(C)[C@@H](C(=O)OC)N(CCc1cn(Cc2ccccc2)nn1)S(=O)(=O)c1ccccc1Br (some centres undefined) | -0.53%
3 | Cc1ccc(-c2nc3ccc(Br)cn3c2Cc2ccccc2C(F)(F)F)cc1 | 2.47%
4 | OCC(CO)(CO)NCc1ccc(-c2ccccc2)cc1 | 24.9% (active)
5 | CC(c1ccc(N)cc1)c1cn(C)c2ccccc12 (centres undefined) | 2.19%
6 | COC(=O)c1cc(S(=O)(=O)N2CCN(c3ccccc3C)CC2)cn1C | -0.14%
7 | COc1cc(/C=C/C(=O)n2cnc3ccccc32)cc(OC)c1OC | 1.6%
8 | COc1cccc(N(C)C(=O)[C@@H](C)[C@@H](O)c2ccc3ccccc3c2)c1 | -1.4%
9 | Cc1ccc(NC(=O)c2cc(C)nn2-c2ccccc2)c(C)c1 | -1.23%
10 | CCCN(CCC)C(=S)Nc1cc(C(=O)OC)ccc1C(=O)OC | 20.9% (active)
11 | CC(C)c1ccc(C2C(C#N)=C(N)Oc3c2oc(CO)cc3=O)cc1 (centres undefined) | -3.69%
12 | Cc1ccnc(SC2CC(=O)N(c3ccccc3)C2=O)n1 (centres undefined) | -0.14%
13 | CCOC(=O)c1sc2nc(C)nc(SCC(N)=O)c2c1C | -1.2%
14 | Cc1cc(C)cc(OCC(=O)NCc2cc(C)nc3ccccc23)c1 | 37.5% (active)
15 | Cc1cc2c(c(=O)n1C)C(C(C)C)C(C#N)=C(N)O2 (centres undefined) | 0.11%
16 | C=CCN1C(=O)[C@@H](CC(=O)N2CCN(C(=O)OCC)CC2)[C@]2(C(=O)OCC)CCCCC/C=C/12 | 0.51%
17 | Cc1ccc(C2=CCN(C)C(=O)N2c2ccc(Cl)cc2)cc1 | -4.14%
18 | CC(=O)c1cccc(-c2cnc3c(NC=O)cc(-c4ccc(N5CCN(C)CC5)cc4)cn23)c1 | -0.16%
19 | COc1cccc(CNC(=O)C2CCCN(c3nc4ccccc4o3)C2)c1OC (centres undefined) | 3.57%
20 | N#Cc1ccc(-c2ccc(Cl)cc2)nc1Oc1ccc(F)cc1 | -1.28%

Row | Compound | inhibition
21 | COc1ccc(S[C@]2(C(=O)N(C)C)CC(=O)N(c3ccc(OC)cc3)[C@@H]2c2ccc(OC)cc2)cc1 | 2.01%
22 | COC(=O)[C@]12C[C@H](CC(=O)NCC34CC5CC(CC(C5)C3)C4)C(=O)N(Cc3ccc(Cl)cc3Cl)C1=C[C@H](COCc1ccccc1)O[C@@H]2C | -0.14%
23 | Cc1cc(C)n2ncc(C(=O)Nc3ccc4c(c3)OCCO4)c2n1 | -6.73%
24 | COC(=O)[C@H](C(C)C)N(CCc1cn(Cc2ccccc2)nn1)S(=O)(=O)c1ccc(F)cc1Br | -0.16%
25 | O=C1CCC2(CCC(c3ccc(Cl)cc3)CC2)N1CCO (centres undefined) | -1.17%
26 | COc1cccc(/C=C2\CC3(OC(C)=O)CCCN2C3)c1 (centres undefined) | -1.67%
27 | Brc1ccc2nc(-c3ccccc3)c(Cc3ccccc3)n2c1 | 11%
28 | O=C(/C=C/[C@H]1O[C@@H](n2cnc3c(NC(=O)c4ccccc4)ncnc32)[C@H](O)[C@@H]1O)NCc1ccccc1 | 23% (active)
29 | COc1ccc(Cn2c(=O)cc(C)[nH]c2=S)cc1 | 48.1% (active)
30 | COC(=O)CC1CCc2cc(C)cc(C(CC(C)C)NC(=O)[C@H](CC(C)C)NC(=O)OCc3ccccc3)c2O1 (some centres undefined) | 4.14%
31 | COc1ccc(-n2c(COc3ccccc3)nnc2SCC(=O)Nc2ccc3c(c2)OCO3)cc1 | 0.77%
32 | CCCCN1C(=O)C(CC(=O)NCc2cccs2)CC(C(=O)N2CCCCCC2)=C1C (centres undefined) | -0.83%
33 | COc1ccc(NC2CCCN(C(=O)c3ccncc3)C2)cc1 (centres undefined) | -3.03%
34 | O=C(C1CCN(S(=O)(=O)c2ccccc2)CC1)N1CCN(C2CCCCC2)CC1 | -0.54%
35 | Cc1cc([N+](=O)[O-])nn1CC(=O)Nc1ccc(Cc2ccncc2)cc1 | -2.12%
36 | Cc1cccc(NC(=O)C2CCCN2S(=O)(=O)c2ccc(F)cc2)c1C (centres undefined) | 42.7% (active)
37 | CCC[C@H]1C(=O)CC[C@@]23CCCN2C(=O)CCC[C@@H]13 | -3.81%
38 | O=C(CC(n1cncn1)C(Cl)(Cl)Cl)c1ccc([N+](=O)[O-])cc1 (centres undefined) | 0.74%
39 | O=C(CSc1nnc(-c2ccccc2)n1Cc1ccco1)Nc1ccccc1-c1ccccc1 | -1.14%
40 | COc1ccc(CC(=O)Nc2ccc(-c3nnc(-c4ccc(C)cc4)o3)cc2)cc1 | 22.5% (active)

Row | Compound | inhibition
41 | CCC(c1ccc(NC(=O)OC(C)(C)C)cc1)c1cc(OC)cc(OC)c1 (centres undefined) | -0.84%
42 | CCc1ccc(NC(=O)C(C)OC(=O)/C=C/c2cccc([N+](=O)[O-])c2)cc1 (centres undefined) | 21.5% (active)
43 | CCOC(=O)c1ccc2[nH]c(C)c(CN3CCN(C)CC3)c(=O)c2c1 | -2.6%
44 | CC(C)Oc1ccc(C2NC(=O)NC2=O)cc1 (centres undefined) | 25% (active)
45 | CCC(C)C(CO)NC(=O)/C=C/[C@H]1O[C@@H](n2cnc3c(NC(=O)c4ccccc4)ncnc32)[C@H](O)[C@@H]1O (some centres undefined) | 19.7%
46 | Cc1ccc(Cc2cnc(N)s2)o1 | 53.9% (active)
47 | O=C(Nc1nc2ccc(Cl)cc2s1)c1cc(-c2ccc(Cl)cc2)nc2ccccc12 | 1.94%
48 | Cc1nc2ccc(C(=O)N3CCN(C(=O)C(C)(C)C)CC3)cc2n1C1CCCC1 | 0.45%
49 | CCOC(=O)[C@]12CCCC=C1N(Cc1ccc(OC)cc1)C(=O)[C@@H]2CC(=O)NCc1cccs1 | 0.05%
50 | CCN(C(=O)[C@@H](C1CC1)[C@@H](O)c1ccc2ccccc2c1)c1ccccc1 | -2.68%
51 | CC(OC(=O)/C=C/c1ccccc1)C(=O)Nc1ccc(C(N)=O)cc1 (centres undefined) | -0.02%
52 | O=C(COC(=O)c1ccccc1C(=O)N1CCN(c2ccccc2)CC1)NCc1ccccc1 | -3.11%
53 | O=C(CN1CCN(c2ccc(O)cc2)CC1)Nc1ccc(-c2ccccc2)cc1 | -0.69%
54 | COC(=O)c1c(-c2ccc(C)cc2)csc1N | 28.4% (active)
55 | COCCCNC(=O)C[C@H]1C[C@@]2(C(=O)OC)C(=C[C@H](C(C)(C)C)O[C@@H]2C)N(Cc2ccc(Cl)cc2Cl)C1=O | -1%
56 | Cc1ccc(S(=O)(=O)n2cnc3ccccc32)c(C)c1 | 8.08%
57 | Cc1nn(-c2ccccc2)c(Cl)c1/C=N/NC(=O)c1nn(C)cc1[N+](=O)[O-] | 23.8% (active)
58 | CCCCNC(=O)C[C@H]1C[C@@]2(C(=O)OC)C(=C[C@H](COCc3ccccc3)O[C@@H]2C)N(Cc2ccc(Cl)cc2Cl)C1=O | 1.55%
59 | Nc1ncnc2c1ncn2[C@@H]1O[C@H](C(=O)NCC(F)(F)F)[C@@H](O)[C@H]1O | -0.85%
